Test results as given in PubChem BioAssay (NCATS).
Inconclusive results are not listed. The source holds several records for some structures; these can differ, active in one and inactive in another. Activity calls are given as the source filed them. The call rests on the fitted dose curve; in most records, active means well fitted curve in the direction sought with a large enough effect; inconclusive means small, poorly fitted or top-dose-only effect, or another doubt; inactive means no such curve, though single readings can be large; an effect the other way counts as inactive or inconclusive.

Key:
[1] = Quantitative highthroughput screen to assess conditional lethalithy of NOMO1 cells grown in RPMI1640 with untreated serum (RPMI+s) (AID 1963876); further: nearly all actives have a fitted effect of over 35% in size; further: potency means the concentration at half of the fitted maximal effect;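 on viability: 100% = DMSO wells and 0% = empty wells without cells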
Procedure, shortened: (§1)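 Each medium arm—HPLM with 10% dialyzed FBS, or RPMI1640 with 5 mM glucose and 10% untreated or dialyzed FBS—was screened against an 11-point, 3-fold compound titration for 48 h at 37 °C, with CellTiter-Glo luminescence as endpoint.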

[2] = Quantitative highthroughput screen to assess conditional lethalithy of NOMO1 cells grown in RPMI1640 with dialyzed fetal bovine serum (RPMI+ds) (AID 1963877); further: nearly all actives have a fitted effect of over 30% in size; further: potency means the concentration at half of the fitted maximal effect;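 on viability: series mostly up to about 46 µM; 100% = DMSO control wells and 0% = empty wells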
Procedure, shortened: as §1

[3] = Quantitative highthroughput screen to assess conditional lethalithy of NOMO1 cells grown in Human Plasma-Like Medium with dialyzed fetal bovine serum (HPLM+ds) (AID 1963878); further: nearly all actives have a fitted effect of over 35% in size; further: potency means the concentration at half of the fitted maximal effect;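 on viability: 100% = DMSO wells and 0% = empty wells on each plate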
Procedure, shortened: as §1

[4] = Quantitative highthroughput screen to assess conditional lethalithy of P12 Ichikawa cells grown in RPMI1640 with dialyzed fetal bovine serum (RPMI+ds) (AID 1963880); settings: Potency: P12-Ichikawa viability; further: nearly all actives have a fitted effect of over 35% in size; further: potency means the concentration at half of the fitted maximal effect;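 on viability: 100% = DMSO wells and 0% = empty wells on each plate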
Procedure, shortened: as §1

[5] = Quantitative highthroughput screen to assess conditional lethalithy of P12 Ichikawa cells grown in RPMI1640 with untreated serum (RPMI+s) (AID 1963881); settings: Potency: viability; further: nearly all actives have a fitted effect of over 35% in size; further: potency means the concentration at half of the fitted maximal effect;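 on viability: series mostly up to about 46 µM; 100% = DMSO wells and 0% = empty wells without cells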
Procedure, shortened: as §1

[6] = Quantitative highthroughput screen to assess conditional lethalithy of SEM cells grown in RPMI1640 with dialyzed fetal bovine serum (RPMI+ds) (AID 1963884); further: nearly all actives have a fitted effect of over 35% in size; further: potency means the concentration at half of the fitted maximal effect;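 on viability: series mostly up to about 46 µM; 100% = DMSO control wells and 0% = empty wells without cells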
Procedure, shortened: as §1

[7] = Cellular viability qHTS for adrenocortical cancer (ACC) cell line NCI-H295R (AID 1963990); further: nearly all actives have a fitted effect of over 60% in size; further: potency means the concentration at half of the fitted maximal effect
Procedure, shortened: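 CellTiter-Glo ATP luminescence, read 48 h after compound addition, measured viability of NCI-H295R adrenocortical cells grown serum-free with ITS. Final concentrations spanned up to 46 uM. Data normalized to DMSO and doxorubicin, fitted for IC50 and maximal response.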

[8] = Quantitative highthroughput screen to assess conditional lethalithy of SEM cells grown in Human Plasma-Like Medium with dialyzed fetal bovine serum (HPLM+ds) (AID 1963882); further: nearly all actives have a fitted effect of over 35% in size; further: potency means the concentration at half of the fitted maximal effect; on viability: series mostly up to about 46 µM
Procedure, shortened: as §1

[9] = Quantitative highthroughput screen to assess conditional lethalithy of SEM cells grown in RPMI1640 with unreated serum (RPMI+s) (AID 1963883); further: nearly all actives have a fitted effect of over 35% in size; further: potency means the concentration at half of the fitted maximal effect;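 on viability: 100% = DMSO wells and 0% = empty wells without cells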
Procedure, shortened: as §1

[10] = Cellular viability qHTS for adrenocortical cancer (ACC) cell line SW-13 (AID 1963989); settings: SW-13 ACC cells viability, CellTiter-Glo, 48 h; activity (max response): active compounds read low; further: nearly all actives have a fitted effect of over 65% in size; further: potency means the concentration at half of the fitted maximal effect;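 on activity (max response): cells grown in serum-free medium with ITS supplement; on the % scale 0 is the no-effect control and ±100 the full control effect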
Procedure, shortened: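 Viability was read as CellTiter-Glo luminescence after 48 h compound treatment (up to 46 uM final) of SW-13 cells grown serum-free; titration curves were fit with a four-parameter logistic model to give IC50 and efficacy.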

[11] = Quantitative highthroughput screen to assess conditional lethalithy of P12 Ichikawa cells grown in Human Plasma-Like Medium with dialyzed fetal bovine serum (HPLM+ds) (AID 1963879); settings: Potency: viability
Procedure, shortened: as §1

O=c1n(CCCN2CCN(c3cccc(Cl)c3)CC2)nc2ccccn12
inactive: Potency [1] | Potency [2] | Potency [3] | Potency [4] | Potency [5] | Potency [6] | Potency [7]

CC(C)(C)COc1ccc(-n2cc(C(=O)O)cn2)cc1C#N
inactive: Potency [1] | Potency [2] | Potency [3] | Potency [4] | Potency [5] | Potency [8] | Potency [9] | Potency [6] | activity (max response) [10] 0.955% | Potency [7]

CCOC(=O)C1=C[C@@H](OC(CC)CC)[C@H](NC(C)=O)[C@@H](N)C1
inactive: Potency [1] | Potency [2] | Potency [3] | Potency [4] | Potency [5] | Potency [9] | Potency [6] | activity (max response) [10] 7.32% | Potency [7]

O=c1c2ccccc2nc2n1CCc1c-2[nH]c2ccccc12
inactive: Potency [1] | Potency [2] | Potency [3]
active: Potency [5] 13.2 µM

Cc1nc(NC(=O)N2CCC[C@@H]2C(N)=O)sc1-c1ccnc(C(C)(C)C(F)(F)F)c1
active: Potency [1] 2.96 µM | Potency [2] 2.64 µM | Potency [3] 2.64 µM | Potency [4] 5.9 µM | Potency [5] 3.32 µM | Potency [8] 1.48 µM

CC(=O)SC[C@@H](C)C(=O)N1CCC[C@H]1C(=O)N[C@@H](Cc1ccccc1)C(=O)O
inactive: Potency [1] | Potency [2] | Potency [3] | Potency [11] | Potency [9] | Potency [6] | activity (max response) [10] 16.6% | Potency [7]

O=C(N[C@H](CO)[C@H](O)c1ccc([N+](=O)[O-])cc1)C(Cl)Cl
inactive: Potency [1] | Potency [2] | Potency [3] | Potency [8] | Potency [9] | activity (max response) [10] -5.45% | Potency [7]
active: Potency [5] 20.9 µM

C=CC1=C(C(=O)O)N2C(=O)[C@@H](NC(=O)C(=NO)c3csc(N)n3)[C@H]2SC1
inactive: Potency [1] | Potency [2] | Potency [3] | Potency [4] | Potency [5] | Potency [8] | Potency [6]

O=c1oc2cc(O)ccc2s1
inactive: Potency [1] | Potency [2] | Potency [3] | Potency [4] | Potency [5] | Potency [7]

O=C1NC(=O)C(=Cc2ccc3c(c2)OC(F)(F)O3)S1
inactive: Potency [1] | Potency [2] | Potency [3] | Potency [4] | Potency [5] | Potency [8] | Potency [6]

CC=C(C(=CC)c1ccc(O)cc1)c1ccc(O)cc1
inactive: Potency [1] | Potency [2] | Potency [3] | Potency [4] | Potency [5] | Potency [8]

O=C(Nc1cc(C(F)(F)F)cc(C(F)(F)F)c1)c1cc(Cl)ccc1O
active: Potency [1] 3.32 µM | Potency [2] 2.96 µM | Potency [3] 2.96 µM | Potency [4] 3.32 µM | Potency [5] 2.96 µM | Potency [8] 4.18 µM | Potency [9] 2.96 µM | Potency [10] 0.355 µM | Potency [7] 1.12 µM

CS[C@H]1SC[C@@H]2C(=O)N(C)[C@H](C(C)C)C(=O)OC[C@H](NC(=O)c3cnc4ccccc4n3)C(=O)N[C@H](C)C(=O)N(C)[C@@H]1C(=O)N(C)[C@H](C(C)C)C(=O)OC[C@H](NC(=O)c1cnc3ccccc3n1)C(=O)N[C@H](C)C(=O)N2C
active: Potency [1] 0.0209 µM | Potency [2] 0.0209 µM | Potency [3] 0.0148 µM | Potency [4] 0.0105 µM | Potency [5] 0.0148 µM | Potency [9] 0.0026 µM

C[C@H]1[C@H](O)O[C@@H]2O[C@@]3(C)CC[C@@H]4[C@H](C)CC[C@@H]1[C@@]24OO3
active: Potency [1] 1.87 µM | Potency [2] 2.09 µM | Potency [3] 2.09 µM | Potency [5] 2.96 µM | Potency [8] 4.18 µM | Potency [6] 3.32 µM

Cc1ccc(-c2cc(C(F)(F)F)nn2-c2ccc(S(N)(=O)=O)cc2)cc1
inactive: Potency [1] | Potency [2] | Potency [3] | Potency [4] | Potency [5] | Potency [8] | Potency [9] | Potency [6] | activity (max response) [10] -6.62% | Potency [7]
active: Potency [10] 23.1 µM

O=C(O)C(=O)Nc1cccc(C2=NN=N[N]2)c1
inactive: Potency [1] | Potency [2] | Potency [3] | Potency [4] | Potency [5] | Potency [9] | Potency [6]

CC(C)(O)Cn1c(NC(=O)c2ccc(-c3cn[nH]c3)s2)nc2cc(CN3CCOCC3)ccc21
active: Potency [1] 4.18 µM | Potency [2] 4.18 µM | Potency [3] 2.96 µM | Potency [4] 2.35 µM | Potency [5] 2.96 µM | Potency [8] 0.105 µM | Potency [9] 0.0662 µM | Potency [6] 0.0935 µM

CN(N=O)C(=O)N[C@H]1C(O)OC(CO)[C@@H](O)[C@H]1O (stereo partly drawn)
inactive: Potency [1] | Potency [2] | Potency [3] | Potency [4] | Potency [5]

CN1CC(=O)N2C(Cc3c([nH]c4ccccc34)[C@H]2c2ccc3c(c2)OCO3)C1=O (stereo partly drawn)
inactive: Potency [1] | Potency [2] | Potency [3] | Potency [4] | Potency [5] | Potency [8] | Potency [9] | Potency [6]

C=C1C(=CC=C2CCC[C@]3(C)[C@@H]([C@H](C)CCCC(C)(C)O)CC[C@@H]23)C[C@@H](O)C[C@@H]1O
inactive: Potency [1] | Potency [2] | Potency [3] | Potency [11] | Potency [8]
